Screens deposited in PubChem by National Center for Advancing Translational Sciences (NCATS).
Shown are actives, neighbours in structure and some others; about 12% of the full set was active somewhere.
G9a inh: qHTS Assay for Inhibitors of Histone Lysine Methyltransferase G9a; Histone-lysine N-methyltransferase EHMT2 (Homo sapiens), Q96KQ7; G9a H3K9 monomethylation, AlphaScreen, 2 h; Potency, µM (series often up to 102 µM), for the others: at the highest dose activity, negative = inhibition, actives largely listed as inhibitors; 350,000 compounds, 8.8% hits; note: % is set by controls: 0 for no effect and ±100 for the full control effect; nearly all actives have a fitted effect of over 75% in size
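G9a (20 nM) was preincubated 15 min with compound, then reacted 2 h at room temperature with 500 nM biotin-H3K9 peptide and 20 µM SAM. Monomethyl-H3K9 detected by AlphaScreen using anti-H3K9me1 antibody.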
JMJD2A Tudor inh: qHTS Assay for Inhibitors of JMJD2A-Tudor Domain | AlphaScreen JMJD2A-Tudor / H3K4me3 peptide binding | Lysine-specific demethylase 4A (Homo sapiens), O75164 | 390,000 compounds, 4.4% hits | AID 504339, 2011 | Potency, µM (top dose mostly 114 µM), inactives show at the highest dose activity change, negative = inhibition, most hits filed as inhibitors; note: % is set by controls: 0 for no effect and ±100 for the full control effect; nearly all actives have a fitted effect of over 50% in size
Sfp inh: qHTS Assay for Inhibitors of Bacillus subtilis Sfp phosphopantetheinyl transferase (PPTase); 4'-phosphopantetheinyl transferase ffp (Bacillus subtilis), Q9F4F7; Biochemical Sfp PPTase activity, qHTS; Potency, µM, without a hit: largest response in the series, negative = inhibition, usual class: inhibitors; 310,000 compounds, 3.5% hits; AID 1490, 2009;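 note: the enzyme is Sfp with the accession as filed and its product quenches rhodamine fluorescence; 0% = enzyme reaction without inhibitor and -100% = no enzyme wells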
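Compounds were incubated with enzyme (final 15 nM) for 15 min at room temperature before substrate addition started the reaction. Fluorescence at 525 nm excitation, 598 nm emission was recorded immediately and after 30 minutes.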
TDP1 inh: qHTS Assay for Inhibitors of Tyrosyl-DNA Phosphodiesterase (TDP1); Tyrosyl-DNA phosphodiesterase 1 (Homo sapiens), Q9NUW8; recombinant TDP1, AlphaScreen DNA substrate cleavage; Potency, µM (doses to about 130 µM), for the others: top-dose activity change, negative = inhibition, actives largely listed as inhibitors; 350,000 compounds, 0.28% hits; AID 485290, 2010; note: % is set by controls: 0 for no effect and ±100 for the full control effect; nearly all actives have a fitted effect of over 40% in size
Target sequence (Q9NUW8 whole entry, looked up): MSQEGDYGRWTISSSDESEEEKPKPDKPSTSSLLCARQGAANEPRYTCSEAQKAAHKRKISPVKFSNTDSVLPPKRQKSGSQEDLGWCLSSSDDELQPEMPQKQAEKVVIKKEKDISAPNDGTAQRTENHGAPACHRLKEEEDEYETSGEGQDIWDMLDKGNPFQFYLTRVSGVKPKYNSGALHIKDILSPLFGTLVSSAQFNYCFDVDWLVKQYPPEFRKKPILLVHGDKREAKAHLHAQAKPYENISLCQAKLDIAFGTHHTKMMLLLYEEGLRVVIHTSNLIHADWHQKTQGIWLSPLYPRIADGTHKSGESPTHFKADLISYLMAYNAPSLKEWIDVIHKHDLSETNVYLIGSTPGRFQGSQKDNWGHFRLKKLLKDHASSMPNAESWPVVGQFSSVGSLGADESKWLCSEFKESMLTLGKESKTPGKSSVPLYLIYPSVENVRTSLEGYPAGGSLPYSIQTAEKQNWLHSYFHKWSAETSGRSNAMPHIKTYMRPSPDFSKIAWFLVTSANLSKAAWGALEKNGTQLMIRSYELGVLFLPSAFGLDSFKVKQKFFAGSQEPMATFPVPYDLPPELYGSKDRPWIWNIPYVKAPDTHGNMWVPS
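Tdp1 1 nM final; 15 min RT w/ cpd; substrate 15 nM, 5 min; beads 10 ug/ml, 10 min; AlphaScreen read. Neg ctrl: no enzyme.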
HP1b chromo inh: HTS for Inhibitors of HP1-beta Chromodomain Interactions with Methylated Histone Tails; Chromobox protein homolog 1 (Homo sapiens), P83916; AlphaScreen HP1-beta / biotin-H3K9me3 peptide binding; Potency, µM (top dose mostly 114 µM), for the others: top-dose activity change, negative = inhibition, hits mostly inhibitors; 390,000 compounds, 0.56% hits; AID 540317, 2011; note: nearly all actives have a fitted effect of over 70% in size
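Compound inhibition of the preformed complex between 50 nM HP1-beta and 50 nM biotinylated H3K9me3 peptide was read by AlphaScreen. Buffer was PBS pH 7.4 with 0.01% Tween-20. Incubations ran 30 min at room temperature, with 10 ug/mL donor/acceptor beads.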
BAZ2B inh: qHTS Assay for Inhibitors of BAZ2B. Bromodomain adjacent to zinc finger domain protein 2B (Homo sapiens), Q9UIF8. AlphaScreen BAZ2B-H3K14Ac peptide displacement. Potency, µM (titrated, usually from 114 µM), for inactives: top-dose activity change, negative = inhibition, hits mostly inhibitors. 360,000 compounds, 4.4% hits; note: % is set by controls: 0 for no effect and ±100 for the full control effect; nearly all actives have a fitted effect of over 60% in size
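Inhibition is scored as reduced AlphaScreen emission. The BAZ2B/b-H3(5-23)K14Ac complex (50 nM each) in PBS pH 7.4, 0.01% Tween-20 meets compound (up to 110 uM) for 30 min at RT before bead addition.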
* = called active by the depositor; ? = inconclusive; nt = no result given; [ ] = remark or other dose. Calls come from the whole dose curve; as a rule, active = well fitted curve in the direction sought with a large enough effect; inconclusive = small, poorly fitted or top-dose-only effect, or another doubt; inactive = no such curve, though single readings can be large; an effect the other way counts as inactive or inconclusive. Potency is the fitted concentration of half-maximal effect.

SMILES	G9a inh	JMJD2A Tudor inh	Sfp inh	TDP1 inh	HP1b chromo inh	BAZ2B inh
COc1ccc(S(=O)(=O)Nc2ccccn2)cc1	nt	-6%	12%	nt	26%	8%
O=C(O)CSc1ccc2nnc(-c3cccnc3)n2n1	?	-4%[57.1 µM]	5%	7%	30%[57 µM]	-23%
COc1ccc(OC)c(NS(=O)(=O)c2cc3c(cc2Cl)N(C(C)=O)CCO3)c1	?	20%	nt	-6%	42%	4%
COC(=O)c1sc(NC(=O)Cc2cccs2)nc1C	28µM*	-9%	14%	1%	11%	-3%
COc1ccc(/C=C2\CCC/C(=C\C=N\N(C)C)C2=O)cc1	?	32µM*	-27%	9%	?	32µM*
COc1ccc(Cl)cc1NC(=O)CSc1cc(C)[nH]c(=O)n1	2%[59 µM]	-9%	nt	3%	28%	-1%
CC(=O)c1c(C)nc(-c2ccc3c(c2)OCO3)n1O	56µM*	-22%	-22%	3%	34%	-32%
Cc1ccc[n+](CC(=O)Nc2ccc(N(C)C)cc2)c1	nt	-33%	-7%	6%	18%	?
NC(=O)C1CCN(C2=C(NS(=O)(=O)c3ccccc3)C(=O)c3ccccc3C2=O)CC1	nt	?	3%	8%	?	40µM*
Cn1c(NC(=O)c2ccccc2)c(-c2ccccn2)c(=O)c2ccccc21	?	32µM*	-3%	3%	7%	8%
Cc1cccc(N2C(=O)CSC23C(=O)N(CC(=O)NCc2ccccc2Cl)c2ccccc23)c1 (centres undefined)	-8%[59 µM]	-13%	nt	2%	24%	1%[57.1 µM]
COC(C[C@@H](O)[C@@H](C)[C@H](O)COCc1ccccc1)OC	3%[59 µM]	-14%	5%	-1%	29%	0%
O=C(Nc1ccc([N+](=O)[O-])cc1Cl)c1cc(Br)ccc1O	nt	?	nt	4%	4%	nt
Cc1ccc(-n2c(-c3ccncc3)n[nH]c2=S)cc1C	5µM*	5µM*	45µM*	-4%	14%	-1%
CCOC(=O)c1ccc(NC(=O)c2c(Cl)cc(C)nc2C)cc1	50µM*	-11%	-13%	5%	11%	-33%
Nc1ccc(S(=O)(=O)Nc2nccs2)cc1N=Nc1ccccc1[N+](=O)[O-]	nt	40µM*	nt	nt	40µM*	nt
COc1ccccc1NC(=O)CSc1ccc(-c2ccco2)nn1	?	-25%	45µM*	7%	21%	?
O=C(CCc1ccc(O)c(O)c1)N/N=C/c1ccc2c(c1)OCO2	nt	?	40µM*	1%	?	-30%
Cc1ccc2nc(NC(=O)C3CC3C)sc2c1 (centres undefined)	-2%	-5%	16%	nt	23%	-5%
COc1cc(CC(=O)Nc2ccc(S(=O)(=O)N(C)C)cc2)cc(OC)c1OC	50µM*	-9%	-28%	8%	38%	26%
Cc1ccccc1C(=O)NCCOc1ccccc1Cl	-3%[0.501 µM]	-9%	-1%	nt	35%	-6%
Cc1c(Cc2ccccc2)sc(/N=C/c2c(O)ccc3ccccc23)c1C(N)=O	3.2µM*	?	35µM*	-2%	?	?
CCc1ccc(Nc2nc3ccccc3c3nnc(C)n23)cc1	-5%[59 µM]	7%	nt	-3%	41%	-2%
O=C(c1cccc2nc3ccccc3nc12)N1CCOCC1	6%[12.7 µM]	79µM*	13%	6%	-13%	-9%
COc1ccc(CNC(=O)CN(Cc2ccccc2)C(=O)CCC(=O)Nc2ccccn2)cc1	-13%[59 µM]	-6%	23%	15%	21%	-1%
SMILES	G9a inh	JMJD2A Tudor inh	Sfp inh	TDP1 inh	HP1b chromo inh	BAZ2B inh
CO[C@@H]1c2cc(F)ccc2/C(=C\CCOC(=O)C/C=C/c2ccccc2)[C@H]1C	nt	nt	-22%	6%	nt	nt
COC/C=C/C1=CC2=CC(=O)C(C)(O)C(=O)C2=CO1 (centres undefined)	nt	nt	?	-3%	nt	nt
Cc1nc(NN)c2c3c(sc2n1)COC(C)(C)C3	-7%[2.33 µM]	-23%	56µM*	nt	8%	-10%
O=C1c2ccccc2C(=O)N1CCC#Cc1ccc2cc(CCCO)oc(=O)c2c1	nt	-14%	nt	2%	19%	nt
CCOC(=O)c1c(NC(C)=O)sc2c1CCC(C=O)=C2Sc1ccccc1	?	?	50µM*	8%	-8%	?
COC(=O)c1c(NC(=O)CCCOc2cccc(C)c2)sc2c1C(C(=O)OC)CC2 (centres undefined)	1.1µM*	?	nt	-6%[12.3 µM]	?	35µM*
COc1cc(C=NNC(=O)Cn2nc(C)cc2C)ccc1OC(=O)C1CC1	nt	3%	nt	2%	30%	nt
C=CC(=O)Nc1cccc(Oc2ccnc3[nH]ccc23)c1	nt	79µM*	nt	nt	?	nt
CN(CC(=O)Nc1ccccc1C(F)(F)F)C(=O)CC1OC(=O)c2ccccc21 (centres undefined)	nt	-12%	-2%	0%	26%	-2%
Clc1ccccc1N=C1NN=C(c2cccs2)CS1	89µM*	-30%	-6%	0%	14%	nt
CC1CC(N(C(=O)c2ccc(Cl)cc2)c2ccccc2)c2ccccc2N1C(=O)c1ccco1 (centres undefined)	45µM*	-33%	2%	2%	8%	-34%
O=C(Nc1nc(-c2ccncc2)cs1)c1ccco1	35µM*	-15%	-27%	6%	21%	-9%
Cc1ccc(C(=O)Nc2ccc3c(c2)nc(CCNC(=O)c2ccco2)n3C)cc1	-4%[59 µM]	8%	5%	-19%	39%	8%
COc1ccc(-c2noc(-c3cc(C(C)C)[nH]n3)n2)cc1	3%[59 µM]	-19%	nt	3%	10%	0%
Cc1ccc(S(=O)(=O)Nc2c(C)cc([N+](=O)[O-])cc2C)cc1	nt	-28%	nt	nt	11%	nt
